Measurements reported in PubChem BioAssay (Tox21).
Values joined by “and” are separate entries in the source; they are usually repeats but may differ in a detail not shown here. Identical values can stand only once. Inconclusive results are not listed. Entries that show only a call come without a potency. Active and inactive are the calls of the source. Calls follow the shape of the dose curve; as a rule, active = well fitted cell-killing curve with a large enough effect in the repeat runs; inconclusive = weak or mixed curves, or effect the other way; inactive = no such curve, though single readings can be large or run the other way.
Potency is read from the fitted curve at half-maximal effect.

Assay: qHTS assay for identifying genotoxic compounds that show differential cytotoxicity against isogenic chicken DT40 cell lines with known DNA damage response pathways - wild type cell line (AID 743012); also: nearly all actives have a fitted effect of over 60% in size
Conditions: DT40 wild type chicken cells viability, CellTiter-Glo, 40 h; series mostly up to 68.4 µM
Source text: U.S. Tox21 Program National Center for Advancing Translational Sciences [NCATS] NIH Chemical Genomics Center [NCGC] U.S. Environmental Protection Agency [EPA] National Institutes of Environmental Health Sciences [NIEHS] National Toxicology Program [NTP] U.S. Food and Drug Administration [FDA] Tox21 Assay Overview: DNA repair pathways play a critical role in cellular homeostasis by repairing DNA damage induced by endogenous processes and xenobiotics. Isogenic chicken DT40 cell lines deficient in different DNA repair pathways can be used to identify genotoxic compounds and aid in characterizing the nature of the DNA damage induced. Two DNA repair-deficient cell lines with disrupted genes, Rad54/Ku70 or Rev3, were used to screen the Tox21 10K compound library. Possible genotoxicity was based on the presence of a significant increase in cytotoxicity in one or more of the DNA repair-deficient cell lines compared to that observed in the parental DNA repair-proficient cell line. CellTiter Glo viability assay (Promega, Madison, WI) was used to measure cell viability in these cells after compound treatment. This assay includes the data from the wild type cell line.
Tox21 Assay Protocol Summary: 300 DT40 wild type cells in 5 uL/well were dispensed into white, solid-bottom 1536-well plates using a Multidrop Combi (ThermoFisher Scientific, Waltham, MA) dispenser. After the assay plates were incubated at 37 C/5% CO2 for approximately 0.5 hour, 23 nL of compounds dissolved in DMSO, positive controls or DMSO only was transferred into the assay plate by a pintool work station (Kalypsys, San Diego, CA). The assay plates were incubated at 37 C/5% CO2 for 40 hours. After 5 uL per well of CellTiter-Glo reagent was added into each well of the assay plates, the plates were incubated for 30 min at room temperature and the luminescence intensity of the plates was measured using a ViewLux (PerkinElmer, Shelton, CT) plate reader.
In the case of `COc1cccc([C@@]2(O)CCCC[C@@H]2CN(C)C)c1`, the Potency is reported as “inactive”.
With `CCCCOC(C)=O` the Potency was “inactive”.
In the case of `CC[C@@H](CO)NC(=O)[C@@H]1C=C2c3cccc4c3c(cn4C)C[C@H]2N(C)C1`, the Potency is reported as 13.3 µM (active).
In the case of `O=C(CCl)NCO`, the Potency is reported as “inactive”.
For `CCCOc1nn(C(=O)NS(=O)(=O)c2ccccc2C(=O)OC)c(=O)n1C`, the Potency was “inactive”.
With `CCOC(=O)N(C)N=O` the Potency was “inactive”.
In the case of `C[N+]1(C)CCCCC1`, the Potency is reported as “inactive”.
For `CS(=O)(=O)Cl`, the Potency was “inactive”.
In the case of `CC[C@H](O)C(C[C@H](C)N(C)C)(c1ccccc1)c1ccccc1`, the Potency is reported as 62.3 µM (active).
With `C(COCC1CO1)OCC1CO1` (stereo not given) the Potency was 6.86 µM (active).
For `[O-][Br+2]([O-])O`, the Potency was “inactive”.
For `CCC1(c2ccccc2)CCC(=O)NC1=O` (stereo not given), the Potency was “inactive”.
For `CCCC(C)(COC(N)=O)COC(N)=O`, the Potency was “inactive”.
In the case of `CN(C)CCc1c[nH]c2cccc(OP(=O)(O)O)c12`, the Potency is reported as “inactive”.
For `c1ccc2c(c1)CCNC2`, the Potency was “inactive”.
For `CCCC[N+](=O)[O-]`, the Potency was “inactive”.
With `CC(C)(C)NC[C@H](O)c1ccc(O)cc1Cl` the Potency was “inactive”.
For `C=CC1(C)OC(=O)N(c2cc(Cl)cc(Cl)c2)C1=O` (stereo not given), the Potency was “inactive”.
With `CC[C@@H](CO)NC(=O)[C@@H]1C=C2c3cccc4[nH]cc(c34)C[C@H]2N(C)C1` the Potency was “inactive”.
In the case of `O=[N+]([O-])CCO`, the Potency is reported as “inactive”.
With `C=CCc1cc(OC)c2c(c1)OCO2` the Potency was “inactive”.
With `CC(C)NCC(O)c1ccc([N+](=O)[O-])cc1` (stereo not given) the Potency was “inactive”.
In the case of `CCNc1nc(Cl)nc(NC(C)(C)C)n1`, the Potency is reported as “inactive”.
With `CCOP(=O)(CN(CCO)CCO)OCC` the Potency was “inactive”.
With `CCC1(CC)C(=O)C=CNC1=O` the Potency was “inactive”.
For `BrCc1ccc(Br)cc1`, the Potency was “inactive”.
For `CC(C)[C@]12CC(=O)[C@H](C)[C@H]1C2`, the Potency was “inactive”.
In the case of `O=S1(=O)OCCO1`, the Potency is reported as “inactive”.
For `CCCCCCC(=O)CCCCCC/C=C/C[C@@H](O)[C@H](O)[C@@](N)(CO)C(=O)O`, the Potency was 23.7 nM (active) and 10.6 nM (active).
With `ClCCCCl` the Potency was “inactive”.
For `N[C@@H](Cc1ccc(Oc2cc(I)c(O)c(I)c2)c(I)c1)C(=O)O`, the Potency was “inactive”.
In the case of `NC(=O)CS(=O)C(c1ccccc1)c1ccccc1` (stereo not given), the Potency is reported as “inactive”.
With `C=CCCC#N` the Potency was “inactive”.
With `C#CC(C)(C)O` the Potency was “inactive”.
For `COc1cc(CCN)cc(OC)c1OC`, the Potency was “inactive”.
In the case of `O=C(Cl)/C=C/C(=O)Cl`, the Potency is reported as “inactive”.
For `C=C(Cl)CCl`, the Potency was “inactive”.
With `CCC1(c2ccccc2)C(=O)N(COC)C(=O)N(COC)C1=O` the Potency was “inactive”.
For `NCCOS(=O)(=O)O`, the Potency was “inactive”.
With `C/C(=N\NC(=O)Nc1cc(F)cc(F)c1)c1ncccc1C(=O)O` the Potency was “inactive”.
